In PubChem BioAssay (NCATS):
Records with an inconclusive call do not appear. Calls of active or inactive are those of the source. The call rests on the fitted dose curve; in most records, active means well fitted curve in the direction sought with a large enough effect; inconclusive means small, poorly fitted or top-dose-only effect, or another doubt; inactive means no such curve, though single readings can be large; an effect the other way counts as inactive or inconclusive.

Experiments:
[1] = OV-KATE Cancer Cell Toxicity qHTS against the NCATS CANVASS Library (AID 1347345); details: OV-KATE cells viability, CellTiter-Glo luminescence, 72 h; series mostly up to 38.3 µM
Method in brief: (§1)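 Step one: seed 1000 cells per well. Step two: incubate 4 h. Step three: add test compounds in 11 concentrations. Step four: culture 72 h, then add CellTiter-Glo and record luminescence after 15min.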

[2] = HPAF-II Cancer Cell Toxicity qHTS against the NCATS CANVASS Library (AID 1347346); details: HPAF-II viability, CellTiter-Glo ATP luminescence, 72 h; series mostly up to 38.3 µM; further: nearly all actives have a fitted effect of over 55% in size
Method in brief: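 First, HPAF-II cells are plated (1000 cells/well) and held 4 h at 37 degrees C. Next, compounds are pin-transferred as an 11-point series. After 72 h, CellTiter-Glo is added and luminescence measured.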

[3] = UWB1.289 Cancer Cell Toxicity qHTS against the NCATS CANVASS Library (AID 1347347); details: UWB1.289 viability, CellTiter-Glo luminescence, 72 h; series mostly up to 38.3 µM; further: nearly all actives have a fitted effect of over 60% in size
Method in brief: as §1

[4] = OV-SAHO Cancer Cell Toxicity qHTS against the NCATS CANVASS Library (AID 1347348); details: OV-SAHO viability, CellTiter-Glo luminescence, 72 h; series mostly up to 38.3 µM; further: nearly all actives have a fitted effect of over 55% in size
Method in brief: as §1

[5] = Panc-1005 Cancer Cell Toxicity qHTS against the NCATS CANVASS Library (AID 1347349); details: Panc-1005 viability, CellTiter-Glo luminescence, 72 h; series mostly up to 38.3 µM; further: nearly all actives have a fitted effect of over 60% in size
Method in brief: as §1

[6] = SW1088 Cancer Cell Toxicity qHTS against the NCATS CANVASS Library (AID 1347350); details: SW1088 viability, CellTiter-Glo luminescence, 72 h; series mostly up to 38.3 µM; further: nearly all actives have a fitted effect of over 75% in size
Method in brief: as §1

[7] = U-118MG Cancer Cell Toxicity qHTS against the NCATS CANVASS Library (AID 1347351); details: U-118MG viability, CellTiter-Glo luminescence, 72 h; series mostly up to 38.3 µM
Method in brief: as §1

[8] = COV-362 Cancer Cell Toxicity qHTS against the NCATS CANVASS Library (AID 1347352); details: COV-362 viability, CellTiter-Glo luminescence, 72 h; series mostly up to 38.3 µM
Method in brief: (§2)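 First, 1000 cells go into each well and rest for 4 hours. Next, an 11-point dilution range is pinned in. Plates then incubate 72 hours before CellTiter-Glo addition and luminescence reading.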

[9] = A2780 Cisplatin Sensitive Ovarian Cancer Cell Toxicity qHTS against the NCATS CANVASS Library (AID 1347353); details: A2780 ovarian cancer viability, ATPLite luminescence, 72 h; at 46.1 µM (top of the series); further: nearly all actives have a fitted effect of over 60% in size
Method in brief: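 Cells are plated at 750 per well and rest for 4 hours. Compounds are added across eleven concentrations, and incubated 72 hours before ATP is quantified by luminescence.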

[10] = UWB1.289-WTBRCA1 Cancer Cell Toxicity qHTS against the NCATS CANVASS Library (AID 1347354); details: UWB1.289-WTBRCA1 viability, CellTiter-Glo luminescence, 72 h; at 38.3 µM (top of the series)
Method in brief: as §2

[11] = HEK-293 Cancer Cell Toxicity qHTS against the NCATS CANVASS Library (AID 1347355); details: HEK-293 viability, CellTiter-Glo luminescence, 72 h; series mostly up to 46.1 µM; further: nearly all actives have a fitted effect of over 65% in size
Method in brief: as §2

[12] = HPAF-II 24hr Apoptosis Induction qHTS against the NCATS CANVASS Library (AID 1347356); details: HPAF-II caspase-3/7 Caspase-Glo luminescence; series mostly up to 46.1 µM
Method in brief: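 Cells seeded at 500 per well, then compounds pin-transferred in an 11-point concentration series. After 24 hours at 37 degrees C, Caspase-Glo 3/7 was added and luminescence measured following 15 min at room temperature.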

[13] = HEK293 18hr Apoptosis Induction qHTS against the NCATS CANVASS Library (AID 1347357); details: HEK293 caspase-3/7 Caspase-Glo luminescence; series mostly up to 46.1 µM
Method in brief: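 HEK293 cells (500 per well, DMEM with 10% FBS) were treated with natural products, incubated 18 hours at 37 degrees C, then caspase-3/7 activity was read by Caspase-Glo luminescence after 15 min at room temperature.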

[14] = HPAF-II 12hr Apoptosis Induction qHTS against the NCATS CANVASS Library (AID 1347358); details: HPAF-II caspase-3/7 Caspase-Glo luminescence; series mostly up to 46.1 µM
Method in brief: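 Cells plated at 500 per well are dosed with compound and incubated 12 hours at 37 degrees C. Caspase-Glo 3/7 reagent is added and, after 15 min at room temperature, luminescence proportional to caspase activity is measured.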

[15] = HEK293 24hr Apoptosis Induction qHTS against the NCATS CANVASS Library (AID 1347359); details: HEK293 caspase-3/7 activation, Caspase-Glo luminescence; series mostly up to 46.1 µM
Method in brief: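 HEK293 cells (500/well, DMEM + 10% FBS) were exposed to compounds in an 11-point series for 24 hours at 37 degrees C, then caspase-3/7 activity was read by Caspase-Glo DEVD luciferase luminescence after 15 min.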

[16] = HPAF-II 18hr Apoptosis Induction qHTS against the NCATS CANVASS Library (AID 1347360); details: HPAF-II caspase-3/7 luminescence; series mostly up to 46.1 µM
Method in brief: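 HPAF-II cells (500/well, DMEM + 10% FBS) were exposed to compounds for 18 hours at 37 degrees C. Caspase-3/7 activity was then read by Caspase-Glo 3/7 luminescence after 15 min at room temperature.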

[17] = HEK293 12hr Apoptosis Induction qHTS against the NCATS CANVASS Library (AID 1347361); details: HEK293 caspase-3/7 Caspase-Glo luminescence; series mostly up to 46.1 µM
Method in brief: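 Read-out: Caspase-Glo 3/7 luminescence (DEVD substrate), 15 min RT. Preceded by 12 h compound exposure of HEK293, 500 cells/well, 11-pt qHTS titration; doxorubicin titration as control.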

[18] = test system: NAD(P)H diaphorase (Clostridium kluyveri); assay: Diaphorse counterscreen qHTS: Assay Interference Panel against the NCATS CANVASS Library (AID 1347362); details: Diaphorase enzyme, resazurin to resorufin fluorescence; series mostly up to 57.5 µM
Method in brief: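 Clostridium kluyveri diaphorase in PBS with 0.01% Tween-20 was preincubated 15 min at room temperature in the dark with compounds (11-point series). Resorufin fluorescence (ex 525/20, em 598/25) was read 5 min after adding resazurin/NADH.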

[19] = biological target: Luciferin 4-monooxygenase (Photinus pyralis) (UniProt P08659); assay: Firefly luciferase counterscreen qHTS: Assay Interference Panel against the NCATS CANVASS Library (AID 1347363); details: purified firefly luciferase, luminescence inhibition, 5 min; series mostly up to 57.5 µM
Method in brief: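 Purified P. pyralis luciferase was added to compounds (11-point series) preincubated 15 min at room temperature with substrate containing 0.013 mM D-luciferin and 0.013 mM ATP; luminescence was read after 5 min.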

[20] = KB-8-5-11 Cancer Cell Toxicity qHTS against the NCATS CANVASS Library (AID 1347364); details: KB-8-5-11 MDR cells viability, CellTiter-Glo, 72 h; series mostly up to 46.1 µM; further: nearly all actives have a fitted effect of over 75% in size
Method in brief: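 Terse: KB-8-5-11, 500 cells/well, 72 hr, 37C/5% CO2, 11-pt titration, CellTiter-Glo readout; confirmatory runs ± 1uM tariquidar in medium.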

Measured: outcome

Luciferin 4-monooxygenase (Photinus pyralis), sequence (P08659 whole entry, looked up): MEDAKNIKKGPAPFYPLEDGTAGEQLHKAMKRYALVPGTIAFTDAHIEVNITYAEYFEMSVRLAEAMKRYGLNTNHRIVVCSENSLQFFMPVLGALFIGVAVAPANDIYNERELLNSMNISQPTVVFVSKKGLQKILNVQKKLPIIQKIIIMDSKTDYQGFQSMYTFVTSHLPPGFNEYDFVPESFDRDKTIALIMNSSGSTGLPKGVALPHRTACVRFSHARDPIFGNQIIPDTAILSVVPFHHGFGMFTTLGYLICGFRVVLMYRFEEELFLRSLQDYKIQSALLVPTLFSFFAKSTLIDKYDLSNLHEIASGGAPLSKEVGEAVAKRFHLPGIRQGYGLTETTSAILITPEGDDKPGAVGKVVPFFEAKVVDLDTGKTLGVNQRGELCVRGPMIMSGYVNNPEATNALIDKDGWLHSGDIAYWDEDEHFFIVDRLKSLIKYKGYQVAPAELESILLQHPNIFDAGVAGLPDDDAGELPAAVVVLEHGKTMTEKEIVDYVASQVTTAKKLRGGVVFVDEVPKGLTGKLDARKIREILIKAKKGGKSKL

CN(C)CCc1c[nH]c2ccccc12
inactive: all assays above
